In all, about 33,000 sequences were measured (“E-score (-0.5 to 0.5)”: median about -0.017, highest 2% from about 0.3 on). Only a selection was taken, and the highest values are over-represented in it overall.

The target of the test is T1, Sut1 (UniProt P53032).
T1 sequence: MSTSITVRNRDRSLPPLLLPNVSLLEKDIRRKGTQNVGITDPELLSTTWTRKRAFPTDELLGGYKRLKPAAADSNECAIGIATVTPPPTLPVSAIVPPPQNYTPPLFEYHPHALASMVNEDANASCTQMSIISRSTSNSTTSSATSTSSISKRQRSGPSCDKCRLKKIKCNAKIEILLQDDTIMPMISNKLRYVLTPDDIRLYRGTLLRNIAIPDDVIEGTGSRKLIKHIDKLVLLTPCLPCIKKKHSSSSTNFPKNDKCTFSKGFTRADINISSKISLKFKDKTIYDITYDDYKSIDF
The experiment in a line: PBM E-score (8-mer binding enrichment) (E-score (-0.5 to 0.5)); higher = stronger / more preferred TF binding. The following applies: protein concentration: 200 nM; construct: GST-full length. How it is done:
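Universal 'all 10-mer' protein binding microarrays (Agilent AMADID 015681) probed with GST-tagged S. cerevisiae TFs (full-length or DBD) made by in vitro transcription/translation (PURExpress), about 100-200 nM. Bound TF was detected with fluorescent anti-GST. Each ungapped 8-mer (which stands for itself and its reverse complement) is scored by the PBM enrichment score (E-score), a modified Wilcoxon-Mann-Whitney statistic from -0.5 to +0.5, computed with the Universal PBM Analysis Suite. Scale: above 0.35 generally sequence-specific binding.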
Turning to AGACCACC, the “PBM E-score” value is -0.0644. As for ACGTATAG, the “PBM E-score” value worked out at 0.0316. For CAAAATAA, the “PBM E-score” value was determined as 0.201.

As to CAGTCCGA, the “PBM E-score” value is 0.411. Turning to CACATCGA, the “PBM E-score” value was found to be -0.0466. On to CAAATCGG, for which the “PBM E-score” value was 0.0756.

Regarding AGAACCTG, the “PBM E-score” value came to -0.0844. The value for GCACCGGC was -0.0791; that for ATTTAACG was 0.298. As to AGAAAGCT, the “PBM E-score” value stood at 0.126. Take ATGCCATC: the “PBM E-score” value was found to be 0.0993. In the case of CCCCAGGC, the “PBM E-score” value was -0.303. Consider ACAGTCCA, for which the “PBM E-score” value is 0.0821. For the sequence CAACGGAG, the “PBM E-score” value is 0.399. Take ATCCGTGC: the “PBM E-score” value is 0.0778. Turning to ATGATTTC, the “PBM E-score” value stood at 0.299. As to ACCCCGGC, the “PBM E-score” value is 0.183. Turning to ACGGAGTC, the “PBM E-score” value was determined as 0.46.

With ACTCCCTG, the “PBM E-score” value came to -0.173. Take GGCGAGCC: the “PBM E-score” value amounted to -0.157.

With GAATCGGC, the “PBM E-score” value amounted to 0.0753. Then ACTATGGG, with -0.155. The value for GTAGGCAC was -0.102; that for ATCTCCAA was 0.158. For the sequence ACAAGCAG, the “PBM E-score” value is 0.0716.

For GAAAAATA, the “PBM E-score” value turned out to be 0.306.

With CCCGGAGC, the “PBM E-score” value amounted to 0.406.

With GGAGTCTA, the “PBM E-score” value amounted to 0.182. As for CGACTTTA, the “PBM E-score” value was found to be 0.166.

For ATATTATG, the “PBM E-score” value was determined as 0.362. As for AGCCCGGC, the “PBM E-score” value worked out at 0.00111. Then ATGCACGG, with -0.114. GATCCGTA: the “PBM E-score” value stood at -0.02. Consider GGAGTTCA, for which the “PBM E-score” value stood at 0.339. With TAAGAATA, the “PBM E-score” value was -0.086. In the case of TAATAAAA, the “PBM E-score” value was found to be 0.332. Consider AACATGGG, for which the “PBM E-score” value was -0.00269. With GTTATAAC, the “PBM E-score” value was -0.0927. Then ATCAATTC, with 0.135; and CACCGATA, with 0.04.

As for AGCCGGAT, the “PBM E-score” value was found to be 0.125. Take CGGAGCAC: the “PBM E-score” value worked out at 0.175.

In the case of CGGTCCGA, the “PBM E-score” value was 0.264. On to CCTCCCTA, for which the “PBM E-score” value is -0.367.

As to AATAGCTC, the “PBM E-score” value is -0.207.

For TATAAATA, the “PBM E-score” value is 0.343.

As to ATCCGAAT, the “PBM E-score” value came out at 0.32. In the case of ATATAAAT, the “PBM E-score” value is 0.325. In the case of ATTTCTTA, the “PBM E-score” value stood at 0.0841.

On to AATTCCGC, for which the “PBM E-score” value was 0.192. In the case of CTCCGCCC, the “PBM E-score” value is 0.217.

For CAAAGTCC, the “PBM E-score” value is 0.282.

For AGAATCCA, the “PBM E-score” value amounted to 0.00183.

For GTCACGAC, the “PBM E-score” value amounted to -0.0628. Turning to CCTTGCAG, the “PBM E-score” value was -0.143. Regarding GGTCCGAA, the “PBM E-score” value was found to be 0.437. As to ACAAACAC, the “PBM E-score” value stood at 0.185. ACCGTAGA: the “PBM E-score” value was 0.0336. For CATAACGC, the “PBM E-score” value was -0.00576. Then TAGTCCGA, with 0.48. Then AGGCCCAC, with -0.387; and CGCTCCCA, with -0.0881. Regarding GCTAAAAA, the “PBM E-score” value is -0.0323. Turning to CGTTGACC, the “PBM E-score” value was -0.224.

Consider GATCGGAC, for which the “PBM E-score” value is 0.367. ACGGTATA: the “PBM E-score” value stood at -0.115. The value for CGATCGGA was 0.246. Then AATTATTA, with 0.305; and TTCCGCAA, with 0.166.

For GGACTTGA, the “PBM E-score” value came out at 0.339. On to GAGCTATC, for which the “PBM E-score” value turned out to be -0.0645. Then CAGTTCTA, with -0.125; and AGGATAAT, with 0.113; and AGGGGTTA, with -0.273.

Regarding TCAGGAGA, the “PBM E-score” value was 0.0262. With TCTTTTCA, the “PBM E-score” value was 0.178. As to AGCCCGTG, the “PBM E-score” value is -0.224. The value for CGATTAAA was 0.237; that for AATAAGTC was 0.0835; that for AATACGGA was 0.286. Consider ATCGATGG, for which the “PBM E-score” value was -0.0596. Turning to TGCGCAAA, the “PBM E-score” value is 0.0678. Turning to TACTATAA, the “PBM E-score” value amounted to 0.306. The value for CTAACGGC was 0.0477; that for GCTAAAGC was -0.0213; that for GGTTCGCA was -0.0674.

(Values after the supplement of paper PMC3334620.)
